RecA splice inh = Mtb RecA intein splicing inhibitors, primary screen, biochemical, fluorescence, HTS; Protein RecA (Mycobacterium tuberculosis (strain ATCC 25618 / H37Rv)), P9WHJ3; cell-free RecA intein splicing; inhibition, % (test concentration not listed); hit rate 0.75% among 290,000; AID 2221, 2009; in the data active = inhibition above about 30%
Target sequence (P9WHJ3 whole entry, looked up, canonical isoform): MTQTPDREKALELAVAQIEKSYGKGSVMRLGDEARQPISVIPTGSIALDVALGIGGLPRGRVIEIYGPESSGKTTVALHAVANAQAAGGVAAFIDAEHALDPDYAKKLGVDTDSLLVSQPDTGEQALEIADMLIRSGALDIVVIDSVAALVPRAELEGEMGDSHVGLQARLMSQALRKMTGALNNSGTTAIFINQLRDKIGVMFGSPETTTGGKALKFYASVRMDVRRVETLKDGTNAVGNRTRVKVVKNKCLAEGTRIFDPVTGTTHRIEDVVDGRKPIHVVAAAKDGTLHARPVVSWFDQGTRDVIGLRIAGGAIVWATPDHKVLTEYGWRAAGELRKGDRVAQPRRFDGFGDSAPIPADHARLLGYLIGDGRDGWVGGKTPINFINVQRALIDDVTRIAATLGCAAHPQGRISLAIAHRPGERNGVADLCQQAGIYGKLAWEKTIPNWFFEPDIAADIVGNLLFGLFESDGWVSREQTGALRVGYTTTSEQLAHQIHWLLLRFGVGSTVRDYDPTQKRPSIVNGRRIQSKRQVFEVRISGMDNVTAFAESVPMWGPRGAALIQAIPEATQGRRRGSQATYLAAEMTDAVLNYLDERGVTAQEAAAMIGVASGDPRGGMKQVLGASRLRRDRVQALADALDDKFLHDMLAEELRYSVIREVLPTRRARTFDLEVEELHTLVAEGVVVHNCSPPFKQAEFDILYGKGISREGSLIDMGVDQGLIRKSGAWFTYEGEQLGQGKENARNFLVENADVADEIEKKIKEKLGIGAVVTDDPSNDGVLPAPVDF
FBA Mtb inh = Mtb FBA enzyme inhibitors, primary screen, biochemical, fluorescence, strain H37Rv | Fructose-bisphosphate aldolase (Mycobacterium tuberculosis (strain ATCC 25618 / H37Rv)), … | purified M. tuberculosis FBA, fluorescence read-out | inhibition, % at 1 µM | hit rate 2.3% among 360,000 | AID 588726, 2011; in the data active = inhibition above about 27%
GDH-TPI inh = GDH-TPI coupling enzyme inhibitors, primary screen, artefact control for M. tuberculosis FBA inhibitor project, biochemical, absorbance, full deck | inhibition, % at 4.8 µM | GDH-TPI coupled enzyme counterscreen, NADH absorbance | hit rate 1.2% among 360,000 | AID 588335, 2011
CCHFV vOTU inh = CCHFV vOTU protease inhibitors, primary screen, biochemical, Pep-AMC substrate, fluorescence; Crimean-Congo hemorrhagic fever virus L polyprotein viral ovarian tumor (vOTU) protease …; inhibition, % at 11.5 µM; hit rate 0.55% among 370,000; AID 651958, 2012
Hits are given with their value; - = inactive; . = no result shown; + = active, no number. Hits are enriched below; roughly 4.2% of the tested compounds scored in any of these assays. Rule as the data show it, unless noted: active = inhibition above about 30%; inactive = the rest.

SMILES | RecA splice inh | FBA Mtb inh | GDH-TPI inh | CCHFV vOTU inh
C/C(=N\Nc1ccc(S(=O)(=O)N2CCCCC2)cn1)c1ccc(O)cc1 | . | - | 34 | -
Cc1cccc(C)c1NC(=O)COC(=O)COc1ccc2c(C)cc(=O)oc2c1 | - | - | - | -
Cc1ccc(C2c3c(oc4ccc(Cl)cc4c3=O)C(=O)N2CCCN2CCOCC2)o1 (centres undefined) | 36 | . | . | .
Cc1c(CC(=O)N2CCC(C(N)=O)CC2)c(=O)oc2cc3c(cc12)CCC1(CCCCC1)O3 | - | + | - | -
CC(C)N1CC=C2C(C#N)=C(N)C(C#N)(C#N)[C@H](c3ccoc3)[C@H]2C1 | - | . | . | .
O=C1OC(Nc2nc(-c3ccc(F)cc3)cs2)c2ccccc21 (centres undefined) | - | - | - | -
Brc1cccc(OCCCNC2CCCC2)c1 | - | - | - | -
Cc1ccc2cc3cc(C(=O)NC4CC4)oc3nc2c1 | - | - | 48.7 | -
Cc1oc2c(CN3CCCCC3C)c(O)ccc2c(=O)c1-c1ccccc1 (centres undefined) | - | 173.6 | - | -
Cc1ccc(-c2c3c(nc4sc(C(N)=O)c(N)c24)CCCC3)o1 | - | - | - | -
Cc1ccc(S(=O)(=O)CCC(=O)c2ccc(O)cc2O)cc1 | - | - | 43 | -
Cc1ccc(-c2csc(/C(C#N)=C(\O)CN3CCN(C(=O)c4ccco4)CC3)n2)cc1 | - | - | 31 | -
O=C(COC(=O)c1cc(S(=O)(=O)N2CCOCC2)ccc1O)NCc1ccc2c(c1)OCO2 | . | - | - | -
O=[N+]([O-])c1ccc(Sc2nnnn2-c2ccccc2)nc1 | 57.9 | . | . | -
CCOc1ccc(-c2nc(S(=O)(=O)c3ccccc3)c(NCc3cccnc3)o2)cc1 | - | - | - | -
Cn1c(CO)c(-c2ccccc2)c2cc([N+](=O)[O-])ccc21 | - | - | - | -
COc1ccc(-c2cc(-c3ccccc3)n3ncnc3n2)cc1 | - | 170.1 | 32.8 | -
CC12CCC(C(=O)N(CSC(=S)N/N=C\c3ccccc3)C1=O)C2(C)C (centres undefined) | - | - | 41.6 | -
O=C(C[C@H]1C(=O)N(Cc2ccccc2)C[C@@H]1c1ccc(Br)cc1)Nc1ccc(Br)cc1 | . | - | - | -
Cc1cc(C)c2c(N)c(C(=O)Nc3ccccc3Cl)sc2n1 | - | 32.8 | - | -
O=C(COC(=O)Cc1ccccc1F)NC(=O)NC1CCCC1 | . | - | - | -
CCOC(=O)c1cc2c(C)nn(-c3ccccc3)c2s1 | - | - | - | -
COc1ccc(/C=C/C(=O)O/N=C(\N)c2ccccn2)cc1OC | . | - | 44.5 | -
Cc1c(N=Cc2nc3ccccc3[nH]2)c(=O)n(-c2ccccc2)n1C | - | - | 42 | -
CC(C)CC(OC(=O)c1ccc(Cl)nc1)C(=O)NC1CCCC1 (centres undefined) | - | - | - | -
SMILES | RecA splice inh | FBA Mtb inh | GDH-TPI inh | CCHFV vOTU inh
CCCCNC(=O)c1nc(-c2ccncc2)oc1-c1ccccc1 | . | + | . | -
COc1ccc(-c2cc(N3CCCC3)n3ncnc3n2)cc1 | - | - | - | -
COc1ccc(C2=NN3C(=O)c4c(ccc(OC)c4OC)C3C2)cc1 (centres undefined) | - | - | 36 | -
CC(C)C[C@H](NC(=O)C1CC(=O)N(c2ccc3c(c2)OCCO3)C1)C(=O)N1CCCCC1 (some centres undefined) | - | - | - | -
O=C(O)CCC(=O)Nc1ccc(Oc2ncnc3cc(Cl)ccc23)nc1 | - | - | - | -
Cc1ccc(/C(O)=C2/C(=O)C(=O)N(Cc3cccnc3)C2c2ccccn2)cc1 (centres undefined) | . | - | 38.5 | -
COc1ccc(OCCCC(=O)N(C)CC(=O)Nc2ccccc2Cl)cc1 | - | - | - | -
Cc1ccccc1N1CCN(S(=O)(=O)c2nnc(NC(=O)c3ccco3)s2)CC1 | - | - | 35 | -
O=C(CCl)Nc1ccccc1C(=O)Nc1ccc2c(c1)OCO2 | 38 | - | - | -
CC1=CC(=C(C#N)C#N)C=C(C)N1CCN1CCNCC1 | - | - | 31 | -
COC(=O)[C@H]1C[C@H](OC(=O)Nc2cccs2)[C@@]2(O)CN(S(=O)(=O)c3ccc(C)cc3)CC2[C@H]1C(=O)OC (some centres undefined) | . | - | - | -
CCCn1c2c(c(O)c(C(=O)Nc3ncccc3O)c1=O)CCCC2 | - | - | 34 | -
O=C(O)c1ccc(NC2CC(=O)N(Cc3ccccc3)C2=O)cc1 (centres undefined) | - | - | - | -
C=CCOc1c2ccc(C(=O)NCCc3ccc(C)cc3)cc2nn1C | - | - | - | -
Nc1ccc2nc[nH]c2c1 | 49 | - | - | -
CCOC(=O)CC(=O)CSc1nc(-c2cccnc2)cc(C)c1C#N | - | - | - | -
COc1ccc(N2CC(C(=O)Nc3ccccc3C(=O)NC3CC3)CC2=O)cc1 (centres undefined) | - | - | - | -
CCOC(=O)[C@]12CCCC=C1N(CCCOC)C(=O)[C@@H]2CC(=O)NCc1cccs1 | . | . | . | -
CC(=O)Oc1ccc2c(=O)c(/C=N/c3cc(=O)[nH]c(=S)[nH]3)coc2c1 | - | - | 54 | -
CC(=O)c1cccc(Nc2cc(C)nc3ccccc23)c1 | - | - | 32.1 | -
Cc1[nH]c(=O)[nH]c1C(=O)CCCCC(=O)O | - | - | - | -
CN(C)CCOc1ccc2c(c1)C(=O)C(=Cc1ncc([N+](=O)[O-])n1C)C2 | . | - | 32 | -
Clc1ccccc1NN=Cc1ccccn1 | . | - | 47 | -
COc1cc(/C=N/NC(=O)CC#N)cc(Br)c1O | - | + | - | -
S=c1[nH]nc(-c2ccc3ccccc3n2)o1 | - | - | 38.1 | -
SMILES | RecA splice inh | FBA Mtb inh | GDH-TPI inh | CCHFV vOTU inh
O=C(N/N=C/c1cc2c(cc1Br)OCO2)c1ccccn1 | - | - | 31.0 | -
CC(=O)Nc1cccc(C2=CC(c3ccco3)n3ncnc3N2)c1 (centres undefined) | - | . | . | .
COc1ccccc1OCc1nc(C#N)c(N2CCC(C(N)=O)CC2)o1 | - | - | - | -
CCCCn1c(N)c(N(CCOC)C(=O)CC2CCCCC2)c(=O)[nH]c1=O | . | - | - | -
O=C(NCCc1ccccn1)c1cc2ccccc2o1 | - | - | - | -
COc1ccc(/C=C/C(=O)Nc2cccc(S(=O)(=O)NC3=NCCCCC3)c2)cc1OC | . | - | 35.0 | -
COc1cc(Br)c(CN2C(=O)NC3(CCCCCC3)C2=O)cc1OC | - | - | - | -
CCC(c1nnc(SCC(=O)NCC2CCCO2)n1Cc1ccccc1)N(C)C (centres undefined) | . | - | - | -
CC(C)n1c(CN(C)c2ccccc2)nc2ccccc21 | - | - | - | -
CC(c1ccon1)N(C)C(=O)c1cccc(OC2CCN(S(C)(=O)=O)CC2)c1 (centres undefined) | . | - | - | -
Cc1c(C#N)c(NC(=O)CCl)n(Cc2ccccc2)c1C | 44 | - | - | -
